This is part of a sample that, as a whole, favours compounds with a hit. Of some 83,000 tested, about 20% had one in any assay.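 Percent growth is the endpoint: 0 to 100 indicates growth inhibition (40 means 60% inhibition), 0 means no net growth, and negative values indicate cell death.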 Activity calls are given as the source filed them.

This experiment has as its system SK-MEL-5 melanoma. Description: NCI-60 one-dose screen, 48 h (100 = growth as untreated, 0 = no growth, -100 = all killed). The note with it: 10 µM unless noted. On the procedure:
Growth inhibition of the SK-MEL-5 human tumor cell line is measured as a screen for anti-cancer activity. Cells are grown in 96 well plates and exposed to the test compound for 48 hours. Compounds are tested at a single concentration, which is 10^-5 M for most compounds. The reported endpoint is percent growth (GI% or GIPRCNT), where numbers from 0 - 100% represent growth inhibition, and numbers from -100% - 0 represent cell death. For example, a value of 40 represents 60% growth inhibition. A value of 0 means no net growth occurred over the course of the experiment. A value of -40 indicates 40% of cells at the beginning of the experiment died by the end of the experiment. A value of -100 means all cells are dead at the end of the experiment.
NCI-60 Human Tumor Cell Lines Screen was performed using the standard one-dose NCI protocol, which is described in more detail at https://dtp.cancer.gov/discovery_development/nci-60/default.htm.
Compounds with GIPRCNT values below 10 were considered active. Activity score was based on GIPRCNT using the following formula: […]
Score is 0 for GIPRCNT values of 100 or above, 50 for GIPRCNT values of 0, and 100 for GIPRCNT values of -100.
In the case of `COc1ccc2c(c1)c(-c1nc(-c3cn(C)c4ncccc34)cs1)cn2CCN`, the growth is 60.3% (inactive).
Then `CCSc1sc(-c2ccc(C)cc2)nc1[P+](c1ccccc1)(c1ccccc1)c1ccccc1`, with -98.7% (active).
The value for `CNC(=O)c1cc(Oc2ccc3nc(NC(=O)Nc4ccc(Cl)cc4)sc3c2)ccn1` was 73.3% (inactive).
Then `COC(=O)[C@]12CC[C@@H](C)[C@H](C)[C@@H]1C1=CC[C@@H]3[C@@]4(C)C(c5ncon5)=C[C@@](C)(CO)C4=CC[C@@]3(C)[C@]1(C)CC2`, with -71.6% (active).
Take `CN1CCN(c2nc(-c3cccc4ccccc34)nc3sc4c(c23)CCCCCC4)CC1`: the growth is 85.3% (inactive).
The value for `Cc1ccc(NC2CC(=O)N(c3c(C)cc(C)cc3C)C2=O)c(C)c1` (stereo not given) was 99.9% (inactive); that for `N=c1ccc2nc3c(cc(N)c4ccccc43)oc-2c1` was -100% (active).
On to `CCOC(=O)C/C(=C\c1ccccc1)C(C)=O`, for which the growth was 106% (inactive).
The value for `CC(=O)O[C@H]1CC[C@]2(C)[C@H]3C(=O)C=C4[C@@H]5C[C@](C)(C(=O)N6CCCNCC6)CC[C@]5(C)CC[C@@]4(C)[C@]3(C)CC[C@H]2C1(C)C` was 90.2% (inactive); that for `Cn1cc(-c2nc(-c3c[nH]c4ncccc34)cs2)c2cc(Cl)ccc21` was 83.3% (inactive).
The value for `COc1cc(-c2c(C#N)c(-c3cccs3)nc3c2c(-c2ccccc2)nn3-c2ccccc2)ccc1O` was 94.9% (inactive).
The value for `COc1cc2[nH]c(C(=O)c3cc(OC)c(OC)c(OC)c3)c(N)c2cc1C#CC1CC1` was 18.4% (inactive); that for `Cc1cccc(C)c1NCc1nc(-c2ccccc2)n[nH]1` was 102% (inactive); that for `Cn1c(=O)c2c(nc(N3CCCC3)n2C)n(C)c1=O` was 102% (inactive).
For the compound `COc1cccc(-c2nn(-c3ccccc3)cc2-c2ccnc(NCCNS(=O)(=O)c3ccc(C(F)(F)F)cc3)c2)c1`, the growth is -94.7% (active).
Then `Fc1ccc2nc(-c3cc(-c4ccc5c(c4)OCO5)n[nH]3)[nH]c2c1`, with 20.4% (inactive).
The value for `COc1cccc(-c2nn(-c3ccccc3)cc2-c2ccnc(NCCNS(=O)(=O)c3ccc(Cl)cc3)c2)c1` was -13.7% (active); that for `N#CC1=C(N)Oc2ccc3ccccc3c2C1c1ccccc1Cl` (stereo not given) was 42.7% (inactive).
For the compound `COc1ccc(C2(Cl)c3ccccc3N(c3ccccc3)c3ccccc32)cc1`, the growth is -87.3% (active).
On to `Cc1cc(N(CCCNc2ccnc3cc(Cl)ccc23)Cc2ccco2)nc(Cl)n1`, for which the growth was -8.23% (active).
Then `Cc1[c-]onc1C.Cc1[c-]onc1C.[Ag].[Ag].[NH-]S(=O)(=O)c1ccc(N=Nc2cc(N=Nc3ccc(S([NH-])(=O)=O)cc3)c3c(NC(=O)C(Cl)Cl)cccc3c2OC(=O)C(Cl)Cl)cc1`, with 24.2% (inactive).
Then `CC1(C)NC2=C(C(Nc3cccnc3)N1)C(c1ccc([N+](=O)[O-])cc1)C(C(=O)c1ccc(N=[N+]=[N-])cc1)O2` (stereo not given), with 102% (inactive).
In the case of `Cn1c2ccccc2c2c3c(c4c5cccnc5[nH]c4c21)C(=O)N(O)C3=O`, the growth is 12.7% (inactive).
Then `Nc1ccc(Cl)cn1`, with 103% (inactive); and `COC(=O)c1cc(=O)nc(N/N=C/c2ccc(C)cc2)s1`, with 98.9% (inactive).
The value for `Oc1ccc(Nc2ccccc2)cc1` was 83% (inactive); that for `C#CCn1c2c(c3ccccc31)C[C@]1(C)[C@H]3CC[C@@H]4[C@@H]5C(=CCC[C@H]5C(=C)C)CC[C@@]4(C)[C@]3(C)CC[C@H]1C2(C)C` was 100% (inactive); that for `C[C@@H](C(=O)O)c1ccc2c3cc(Cl)ccc3n(Cc3cc(=O)oc4ccc(Cl)cc34)c2c1` was 98.4% (inactive).
The value for `COc1cccc(-c2nn(-c3ccccc3)cc2-c2ccnc(NCCCNS(=O)(=O)c3ccccc3)c2)c1` was 11.3% (inactive); that for `COc1ccc(C2=NN(c3nc(-c4ccc(OC)cc4)c(C#N)c(=O)n3C)C(=O)CC2)cc1` was 96.3% (inactive).
Consider `CCCCC[C@H]1C/C=C2/C(=O)C(Cl)=C[C@@H]2C/C=C\CCCC(=O)O1`, for which the growth was -77.5% (active).
The value for `COC(=O)C(Cc1ccccc1)n1cc(COc2nc(Cl)nc(Nc3ccc(Cl)cc3)n2)nn1` (stereo not given) was 103% (inactive); that for `Cn1c(/C(C#N)=C/c2ccc3ccccc3c2)cc2ccccc21` was -26.7% (active); that for `Cn1cc(-c2nc(-c3c[nH]c4ncccc34)cs2)c2cc(Br)ccc21` was 91.8% (inactive).
Then `S=c1[nH]nc2ccccn12`, with 92.3% (inactive).
Then `COc1cnc2c(c1)C(=O)c1c-2n(CCCNCCN2CCOCC2)c(=O)c2cc([N+](=O)[O-])ccc12`, with -87.8% (active); and `COc1ccc(-c2cc(/C=C/C(=O)c3ccc(OC)c(OC)c3)[nH]n2)cc1`, with 51.3% (inactive).
Regarding `Cn1cc(-c2nc(-c3c[nH]c4ncccc34)cs2)c2cc(F)ccc21`, the growth was 51.4% (inactive).
Then `COC(=O)[C@]12CC[C@@H](C)[C@H](C)[C@@H]1C1=CC(=O)[C@@H]3[C@@]4(C)C[C@@H](OC(C)=O)[C@H](OC(C)=O)[C@@](C)(COC(C)=O)[C@@H]4C(=O)C[C@@]3(C)[C@]1(C)CC2`, with 20% (inactive); and `COc1ccc(-c2cc(/C=C/C(=O)c3ccc(N)cc3)[nH]n2)cc1`, with 23.9% (inactive).

These data come from PubChem BioAssay (NCI).
